Screens (PubChem BioAssay)
HP1b binding inh: inhibitors of HP1-beta chromodomain binding to methylated histone tails. P83916. AlphaScreen HP1-beta / biotin-H3K9me3 peptide binding. Potency, µM (doses to about 114 µM), inactives show at the highest dose activity change, negative = inhibition, usual class: inhibitors. actives 0.56% (n = 390,000). AID 540317; further: potency means the concentration at half of the fitted maximal effect; nearly all actives have a fitted effect of over 70% in size
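Compound inhibition of the preformed complex between 50 nM HP1-beta and 50 nM biotinylated H3K9me3 peptide was read by AlphaScreen. Buffer was PBS pH 7.4 with 0.01% Tween-20. Incubations ran 30 min at room temperature, with 10 ug/mL donor/acceptor beads.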
PLK1 PBD block: PLK1 (human) polo-box domain binding inhibition; P53350; Potency, µM, without a hit: max response, negative = inhibition, usual class: inhibitors; AID 720504; Plk1 PBD binding of FITC phosphopeptide, fluorescence polarization; actives 2.8% (n = 360,000); further: potency means the concentration at half of the fitted maximal effect; series mostly up to about 57 µM; on the % scale 0 is the no-effect control and ±100 the full control effect; nearly all actives have a fitted effect of over 65% in size
Target sequence (P53350 whole entry, looked up, the tested form may be a part): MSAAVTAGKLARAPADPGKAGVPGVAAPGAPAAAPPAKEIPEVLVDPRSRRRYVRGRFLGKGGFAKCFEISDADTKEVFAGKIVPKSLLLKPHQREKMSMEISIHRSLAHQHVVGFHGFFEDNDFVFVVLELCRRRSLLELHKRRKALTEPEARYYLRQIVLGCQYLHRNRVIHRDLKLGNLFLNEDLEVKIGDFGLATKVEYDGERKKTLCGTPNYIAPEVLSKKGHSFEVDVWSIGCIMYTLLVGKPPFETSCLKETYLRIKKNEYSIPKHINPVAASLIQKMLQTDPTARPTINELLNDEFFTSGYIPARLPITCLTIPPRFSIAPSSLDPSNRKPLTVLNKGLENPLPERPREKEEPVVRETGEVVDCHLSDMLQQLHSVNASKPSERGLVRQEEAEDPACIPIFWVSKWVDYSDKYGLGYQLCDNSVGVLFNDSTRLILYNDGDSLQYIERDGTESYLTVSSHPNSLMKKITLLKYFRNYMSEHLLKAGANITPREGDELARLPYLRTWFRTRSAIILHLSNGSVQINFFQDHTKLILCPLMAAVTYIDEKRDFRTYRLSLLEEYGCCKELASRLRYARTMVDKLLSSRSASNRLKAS
JMJD2A Tudor inh: inhibitors of human JMJD2A Tudor domain; O75164; AlphaScreen JMJD2A-Tudor / H3K4me3 peptide binding; Potency, µM (highest dose often 114 µM), for the others: at the highest dose activity change, negative = inhibition, most hits filed as inhibitors; actives 4.4% (n = 390,000); further: potency means the concentration at half of the fitted maximal effect; on the % scale 0 is the no-effect control and ±100 the full control effect; nearly all actives have a fitted effect of over 50% in size
BAZ2B inh: inhibitors of human BAZ2B bromodomain | Q9UIF8 | AlphaScreen BAZ2B-H3K14Ac peptide displacement | Potency, µM (top dose mostly 114 µM), without a hit: at the top dose activity change, negative = inhibition, actives largely listed as inhibitors | actives 4.4% (n = 360,000) | AID 504333; further: potency means the concentration at half of the fitted maximal effect; on the % scale 0 is the no-effect control and ±100 the full control effect; nearly all actives have a fitted effect of over 60% in size
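AlphaScreen displacement: compounds (up to 110uM) incubated 30 min at room temperature with a preformed 50 nM BAZ2B/50 nM biotinylated H3K14Ac peptide complex in PBS pH 7.4 with Tween-20. Donor and acceptor beads at 10 ug/mL final added, 20 min light-protected before reading.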
KAT2A inh: GCN5L2 (KAT2A) acetyltransferase inhibition | Q92830 | GCN5L2 HAT assay, ThioGlo1 CoA-SH fluorescence | Potency, µM (doses to about 58.9 µM), for the others: at the top dose activity change, negative = inhibition, hits mostly inhibitors | actives 0.21% (n = 390,000) | AID 504327; further: potency means the concentration at half of the fitted maximal effect; on the % scale 0 is the no-effect control and ±100 the full control effect
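Compounds, pin-transferred from DMSO stocks, meet 20nM GCN5L2 for 15 min before the reaction begins with H3(1-25) peptide (75uM) and acetyl-CoA (70uM). Thiol-reactive ThioGlo1 reports CoA release over 20 min at room temperature.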
PI5P4Ka inh: inhibitors of human PI5P4K alpha | P48426 | PI5P4Kalpha enzyme, ADP-Glo luminescence, 60 min; active compounds read low | max response, % | actives 1.2% (n = 330,000) | AID 652105; active means max response of -50% or lower; inconclusive means between -30% and -50%; inactive means -30% or higher; further: value at the top dose of about 77 µM; on the % scale 0 is the no-effect control and ±100 the full control effect
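Quantitative HTS of the MLSMR library against PI5P4Kalpha with substrate. ATP added last at 5 microM final; room temperature, 60 minutes. Remaining ATP depleted, ADP converted and read as luminescence.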
* = called active by the depositor; ? = inconclusive; · = no result shown; [ ] = another dose, or the depositor's remark. Only some compounds are listed: those with a hit (about 7% of all), similar ones and a draw of the others. Unless noted, the call rests on the fitted dose curve; in most records, active means well fitted curve in the direction sought with a large enough effect; inconclusive means small, poorly fitted or top-dose-only effect, or another doubt; inactive means no such curve, though single readings can be large; an effect the other way counts as inactive or inconclusive.

SMILES | HP1b binding inh | PLK1 PBD block | JMJD2A Tudor inh | BAZ2B inh | KAT2A inh | PI5P4Ka inh
CC1(C(=O)NC2CCN(Cc3ccccc3)CC2)CCN1Cc1ccc2ccccc2c1 (stereo not drawn) | · | 0% | · | · | · | 11
CCOc1cc(/C=N/N=C2/NC(=O)C(CC(=O)O)S2)ccc1OS(=O)(=O)c1ccc(C)cc1 (stereo not drawn) | 26% | -9% | -7% | ? | 0% | ?
O=C(COC(=O)c1ccc2c(c1Cl)C(=O)c1ccccc1C2=O)NC1CC1 | -3% | -8% | ? | ? | -8% | -22
CSc1ccc(Cl)c(C(=O)Nc2ccc(C)cn2)c1 | 44% | -3% | -12% | -2% | -9% | 6
CCc1sc(/C=C(/C#N)C(N)=S)cc1[N+](=O)[O-] | ? | 5.3µM* | ? | ? | ? | -83*
CCCNCC(=O)Nc1sc2c(c1C(=O)Nc1c(C)n(C)n(-c3ccccc3)c1=O)CCCC2 | · | -15% | · | · | · | 1
C=CCOc1ccc(/C=C2\SC(=S)N(C(C(=O)O)c3ccccc3)C2=O)cc1 (stereo not drawn) | -21% | 30µM* | ? | ? | 0% | 11
O=C(O)c1cccc(Nc2ncnc3ccccc23)c1 | 26% | -7% | 79µM* | ? | -12% | ·
O=c1cc(-c2ccc(O)c(O)c2)oc2cc(O[C@@H]3O[C@H](CO)[C@@H](O)[C@H](O)[C@H]3O)cc(O)c12 | 5% | -5% | 13µM* | · | -11% | ?
COc1ccc(Cn2ccnc2SCC(=O)NC2CCCC2)cc1 | 7% | -10% | -19% | -16% | 2% | -18
COc1ccc(CCNC(=O)c2cc(Nc3cc(C)cc(C)c3)nc3ccccc23)cc1OC | 40% | · | -19% | · | -18% | ·
C#CCOCCOCCOCCNc1nc(N2CCN(C(=O)C(Cc3cc4ccccc4[nH]3)n3cc(C(N)C(C)CC)nn3)CC2)nc(N2CCN(C(=O)C(Cc3cc4ccccc4[nH]3)n3cc(C(N)C(C)CC)nn3)CC2)n1 (stereo not drawn) | ? | -6% | 28µM* | 28µM* | 0% | -52*
COC(=O)c1cc(C(=O)c2ccc(Cl)cc2)n2c(=O)/c(=C\N(C)C)sc12 | 31% | 72% | -6% | -13% | -3% | -3
CCOC(=O)CS(=O)(=O)c1nc(-c2ccccc2)cc(C(F)(F)F)n1 | 46% | 11µM* | -12% | -12% | -2% | 0
COC(=O)c1cc(NS(=O)(=O)c2ccc(N3CCC(C)CC3)c([N+](=O)[O-])c2)cc(C(=O)OC)c1 | 50µM* | -10% | 22µM* | ? | -12% | 29
COc1cccc(CNc2ncnc3cc(Cl)ccc23)c1 | 34% | -11% | -3% | -11% | -2% | -1
Cc1cccc(C(=O)OCC(=O)Nc2ccccc2C(=O)NC2CC2)c1 | 36% | -14% | 1% | 0% | -19% | 6
CCOC(=O)c1c(N)sc2c1CCC(CC)C2 (stereo not drawn) | ? | ? | -33% | -29% | -6% | 23
COc1cccc(/C=N/n2c(=S)n(C)c3cc(C)c(C)cc32)c1OC | 7% | -6% | -31% | -4%[57.1 µM] | ? | 0
COc1ccc(N=c2cc(-c3ccc(O)cc3)oc3ccccc23)cc1 | ? | 7% | 35µM* | 45µM* | -7% | 3
CC(=O)c1ccc(NC(=O)COC(=O)c2ccc(F)cc2F)cc1 | 15% | -3% | 4% | 1% | -21% | -7
NC(=O)NC(=O)COC(=O)CCCSc1nc2ccccc2s1 | 6% | 21µM* | -4%[11.4 µM] | -1% | -3% | 5
COc1cccc(NC(=O)CN(C)CC(=O)NCc2ccco2)c1 | 24% | -15% | -10% | 7% | 1% | -1
CCCNC(=O)c1ccc(CN2CCc3ccccc3C2)cc1 | 5% | -7% | -23% | -3% | -2% | -10
O=C(Nc1ccc(Br)cc1)C1OCCc2ccccc21 (stereo not drawn) | 72% | -17% | 21% | -15% | -11% | 3
SMILES | HP1b binding inh | PLK1 PBD block | JMJD2A Tudor inh | BAZ2B inh | KAT2A inh | PI5P4Ka inh
Cc1cccn2c(=O)c(C(=O)NCc3ccc(F)cc3)c(O)nc12 | 45% | · | -13% | 3% | -1% | ·
CCOC(=O)N1CCN(c2cc(C)c(C(C)=O)cc2F)CC1 | 8% | -2% | -3% | -6% | -1% | ·
COc1cccc(S(=O)(=O)Nc2ccc3sc(C)nc3c2)c1 | 26% | -28% | 79µM* | -8% | -1%[0.501 µM] | 6
Cc1cc(CSCc2ccc(Cl)cc2)no1 | 93% | 4% | 64% | 73% | ? | 0
CCOC(=O)CCNC(C)C1COc2ccccc2O1 (stereo not drawn) | 2% | 30µM* | 2.8µM* | -100% | 2% | -23
COc1cc2c(cc1OC)C(CC#N)=NC(C)(C)C2 | -5% | -3% | -20% | -8% | 2%[0.501 µM] | -2
CCCC[N+](C)(C)CCC(=O)NC(C)(C)CS(=O)(=O)[O-] | ? | 0% | 56µM* | 50µM* | -14% | 5
Oc1cccc2cc3cccc(O)c3c(O)c12 | -8% | ? | ? | 40µM* | -30% | -4
CCOC(=O)C1(C)CCCCCN1C(=O)c1ccc(Cl)nc1 (stereo not drawn) | · | 3% | · | · | · | -13
CCC(C)(C)C(=O)O[C@H]1C[C@@H](C)C=C2C=C[C@H](C)[C@H](CC[C@@H]3C[C@@H](O)CC(=O)O3)[C@H]21 | 10% | 30µM* | ? | ? | -1% | -18
CSc1ccccc1NC(=O)c1cc2ncc(Br)cn2n1 | -10% | ? | ? | 56µM* | -9% | ?
Cc1ccccc1OCc1nnc(SCCN2CCCC2)n1-c1ccccc1 | 23% | 7% | -4% | 79µM* | 12% | -7
Cc1[nH][nH]c(=O)c1C(c1ccc(-c2cccc(Cl)c2)o1)c1c(C)[nH][nH]c1=O | ? | 12µM* | 45µM* | 40µM* | -10% | -15
